# Compound activity as filed in PubChem BioAssay.
# LDHA inh = blocks human lactate dehydrogenase A; activity change, % (values are at about 110 or 230 µM); actives 0.15% (n = 480,000); purified LDHA, NADH/diaphorase-resazurin fluorescence; active compounds read low; AID 1347041; P00338; in the data active = activity change below about -30%; inconclusive = mostly about -25% to -30%;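 also: plate controls were DMSO wells for no effect and wells without enzyme for full effect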
#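 Human LDH5 (2 nM) was incubated with 0.06 mM NADH and 0.2 mM pyruvate for 5 min at room temperature in Tris pH 7.4. Remaining NADH was coupled through diaphorase/resazurin, and resorufin fluorescence was read at 0 and 20 min.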
# Vif-A3F inh = Vif-A3F binding inhibition | Potency, µM (top dose mostly 46.1 µM), for the others: top-dose activity, negative = active | HeLa A3F-eYFP + Vif (tagged APOBEC3F with the HIV-1 protein that degrades it), YFP fluorescence increase | actives 0.2% (n = 390,000); also: potency is read from the fitted curve at half-maximal effect; % of control where 0% means no effect; nearly all actives have a fitted effect of over 65% in size
#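 Fluorescence increase (Ex 488/Em 500-530) after overnight compound treatment at 37 deg C flags inhibition of Vif-driven A3F-eYFP loss in stable HeLa A3F-eYFP/Vif cells seeded overnight beforehand.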
# Vif-APOBEC3G blk = blocks the Vif interaction with human APOBEC3G; Q9HC16; HeLa A3G-eYFP + Vif (tagged APOBEC3G with the HIV-1 protein that degrades it), YFP fluorescence, overnight; Potency, µM (top dose mostly 46.1 µM), for inactives: top-dose activity, negative = active, most hits filed as inhibitors; actives 0.076% (n = 410,000); AID 602310; also: potency is read from the fitted curve at half-maximal effect; % is scaled to controls: 0 for no effect and ±100 for the full control effect; nearly all actives have a fitted effect of over 60% in size
#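 HeLa cells stably expressing Vif and C-terminally eYFP-tagged A3G, seeded overnight at 37 deg C, then exposed to compound by pintool overnight at 37 deg C. Rise in yellow fluorescence (Ex 488/Em 500-530, Acumen) marks blocked Vif-driven A3G degradation.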
# PTHR1 ag = agonists of human PTHR1 parathyroid hormone receptor | AID 743266 | actives 0.075% (n = 410,000) | Q03431 | HEK293 GP2 PTHR1 cells, GloSensor cAMP luminescence, 1 h | Potency, µM (titrated, usually from 115 µM), without a hit: at the highest dose activation, most hits filed as activators; also: potency is read from the fitted curve at half-maximal effect; nearly all actives have a fitted effect of over 55% in size
#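 HEK-293-derived GP2 cells expressing PTHR1 and a GloSensor cAMP reporter, 3,000/well, plated overnight, given luciferin plus IBMX (each 0.5 mM as added) for 1 h at 37 °C, then compound for 1 h at 37 °C. Luminescence was read after 15 min at room temperature.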
# PINK1 modulator = PINK1 expression modulation. PINK1 immunofluorescence, high-content cytometry, 24 h. Potency, µM (doses to about 76.6 µM), inactives show top-dose activation (PINK1 increase), hits mostly activators. actives 0.2% (n = 410,000); active = well fitted activation curve with a large enough effect; inconclusive = small, poorly fitted or top-dose-only effect; cell line not stated here; also: potency is read from the fitted curve at half-maximal effect; % of control where 0% means no effect; nearly all actives have a fitted effect of over 65% in size
#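 A stable cell line was treated with compounds at 5 concentrations for 24 hours, with CCCP as control. PINK1 levels and mitochondrial localization were measured by immunofluorescence with mitochondrial, cell and nuclear markers after fixation, read by laser-scanning cytometry.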
# IDH1 R132H inh = blocks human mutant IDH1 R132H enzyme. IDH1-R132H enzyme, NADPH consumption, diaphorase/resazurin fluorescence. actives 0.093% (n = 390,000). AID 602179. O75874. Potency, µM (series often up to 76.6 µM), inactives show top-dose activity change, negative = inhibition, actives largely listed as inhibitors; also: potency is read from the fitted curve at half-maximal effect; % is scaled to controls: 0 for no effect and ±100 for the full control effect; nearly all actives have a fitted effect of over 65% in size
# Target sequence (O75874 whole entry R132H, stated change not applied): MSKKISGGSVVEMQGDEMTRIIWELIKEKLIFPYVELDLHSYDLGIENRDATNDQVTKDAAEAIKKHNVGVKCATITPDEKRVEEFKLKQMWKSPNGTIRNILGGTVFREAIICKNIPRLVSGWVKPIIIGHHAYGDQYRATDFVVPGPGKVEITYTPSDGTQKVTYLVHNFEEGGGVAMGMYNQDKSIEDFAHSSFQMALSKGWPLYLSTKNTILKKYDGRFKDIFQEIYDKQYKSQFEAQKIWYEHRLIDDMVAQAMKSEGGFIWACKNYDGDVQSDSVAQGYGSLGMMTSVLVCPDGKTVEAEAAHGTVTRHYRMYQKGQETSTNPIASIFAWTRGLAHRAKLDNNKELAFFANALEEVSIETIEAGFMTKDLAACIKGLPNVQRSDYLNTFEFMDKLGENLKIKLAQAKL
#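 IDH1-R132H (0.5 ug/mL) preincubated 30 min with compound, then NADPH (0.016 mM) and alpha-KG (2 mM) added; 80 min at RT, pH 7.5. Remaining NADPH coupled via diaphorase/resazurin to fluorescence (540/590 nm); concentration-response curves normalized to no-enzyme control.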
# Numbers without * were called inactive; i = inactive; ? = inconclusive; / = no result shown; [ ] = another dose, or the depositor's remark. Compounds with a hit are over-represented: about 0.59% of the library has one in this group of screens. Unless noted, calls follow the shape of the dose curve; as a rule, active = well fitted curve in the direction sought with a large enough effect; inconclusive = small, poorly fitted or top-dose-only effect, or another doubt; inactive = no such curve, though single readings can be large; an effect the other way counts as inactive or inconclusive.
SMILES,LDHA inh,Vif-A3F inh,Vif-APOBEC3G blk,PTHR1 ag,PINK1 modulator,IDH1 R132H inh
CCOc1ccc(C2CCCN2Cc2cc(=O)oc3cc(C)ccc23)cc1 (stereo not drawn),7,/,/,/,/,/
Cc1nnc(NC(=O)c2cc(=O)c3cc(Cl)cc(Cl)c3o2)s1,13,/,/,/,/,/
Oc1cccc(/C=N/n2c(C3CCCCC3)n[nH]c2=S)c1,-3,-5%,-2%,i,3%,-5%
CCc1ccc(/C=C/c2c[nH]c3ccccc23)[n+](CC)c1,-11,?,?,-24%,32µM*,7%
CN1CCCCCC1=Nc1ccc([N+](=O)[O-])cc1,-4,-1%,1%,-11%,-1%,3%
CN1C(=O)C(N=Nc2ccc([N+](=O)[O-])cc2)SC1=S (stereo not drawn),3,1%,-2%,-19%,45µM*,15%
COc1cccc(/C=N/NC(=O)c2cc3c(OC)cccc3[nH]2)c1O,-2,0%,-7%,-5%,40µM*,-2%
CCOC(=O)c1c(NC(=O)COC(=O)Cc2ccccc2[N+](=O)[O-])sc(C(=O)N(C)C)c1C,-5,-22%,-4%,-2%,3%,0%
OCc1cccc(Nc2ncnc3ccccc23)c1,2,/,/,/,/,/
COc1cccc(/C=N/NC(=O)c2cc3c(OC)cccc3[nH]2)c1OC,-6,1%,?,i,10%,-4%
Nc1nc(N)c2cc([N+](=O)[O-])ccc2n1,-30*,9%,2%,i,2%,1%
Cc1c(C)c2c(OCC(=O)NCC(=O)NCC(=O)O)cc3c(c2oc1=O)CCC(C)(C)O3,-5,1%,-6%,i,5%,15%
Cc1cccc(C)c1N/C=C/c1onc(C)c1[N+](=O)[O-],-2,?,?,-4%[57.5 µM],40µM*,0%
Cc1ccc(OC(C)C(=O)Nc2nonc2-c2ccc(Br)cc2)cc1C (stereo not drawn),0,/,/,-40%,22µM*,/
O=C(NCC1OCCc2ccccc21)c1cccc(Br)c1 (stereo not drawn),-42*,/,/,/,/,/
O=S1(=O)Nc2c(ccc3cccnc23)-c2ccccc21,21,-1%,7.1µM*,-11%[57.5 µM],-8%[38.3 µM],11%
CC(=O)NC(C)c1cccc([N+](=O)[O-])c1 (stereo not drawn),2,/,/,/,/,/
O=C(CSc1nc(Cl)nc2nc[nH]c12)Nc1cccc(F)c1,-5,/,/,/,/,/
O=c1oc(-c2ccc(F)cc2)nn1CC(O)COc1ccc2ccccc2c1 (stereo not drawn),-30*,/,/,/,/,/
O=C(Cn1cc(C(=O)c2ccccc2)c2ccccc21)NCc1ccccc1,-35*,/,/,/,/,/
CCOC(=O)c1ccc(N2C(=O)c3n[nH]c(C)c3C2c2ccc(OC)cc2OC)cc1 (stereo not drawn),0,-2%,0%,-86%,-2%,-17%
CCS(=O)(=O)N1CCN(C(C)CCc2ccccc2)CC1 (stereo not drawn),-19,2%,2%,-7%[57.5 µM],1%,9%
COc1cc(-c2nc3ccccn3c2Nc2ccc3c(c2)OCO3)cc(OC)c1O,92,/,/,/,/,/
Cc1ccc2nc3sc(C(=O)Nc4c(C)[nH]c(=O)[nH]c4=O)c(N)c3cc2c1,0,?,?,-5%,?,2%
Cc1cccc(Nc2nnc(SC/C(O)=C(\C#N)c3nc4ccccc4[nH]3)s2)c1,-1,22µM*,-27%,i,1%,-6%
SMILES,LDHA inh,Vif-A3F inh,Vif-APOBEC3G blk,PTHR1 ag,PINK1 modulator,IDH1 R132H inh
COc1ccc(C)cc1NC(=O)C(Sc1nnnn1C1CCCC1)c1ccccc1 (stereo not drawn),3,/,/,/,/,/
COc1ccc(N/C=C/c2nc(SC)nnc2C)cc1,5,22µM*,-18%,i,4%,5%
CN1CCN(c2ccc(NC(=O)c3cccc(S(=O)(=O)NCc4ccco4)c3)cc2)CC1,15,/,/,/,/,/
CC[n+]1ccccc1/C=C1\Sc2ccc(C)cc2N1C,-17,22µM*,?,-15%,16µM*,8%
C=CCOC(=O)C1=C(C)NC(C)=C(C(=O)OCC=C)C1c1cn(-c2ccccc2)nc1-c1ccco1,-6,-13%,8.9µM*,-17%,12%,3%
COCC(=O)N1C[C@H]2CON(C)[C@H]2C[C@H]1c1cccc(-c2ccccc2OC)c1,-31*,-1%,-4%,-24%,2%,14%
Cc1ccc2nc(/C(C#N)=C/c3ccc(-c4cccc(Cl)c4)o3)[nH]c2c1,-1,3.2µM*,7.9µM*,i,?,-3%
O=C(CCn1c(=O)c2ccccc2n(Cc2cccc([N+](=O)[O-])c2)c1=O)N1CCc2ccccc2C1,-2,-8%,2%,i,-1%,2%
O=C1c2ccccc2NC(c2csc(-c3ccc(F)cc3)n2)N1CC(F)(F)F (stereo not drawn),13,/,/,/,/,/
O=C(NCc1ccc(Cl)cc1)C(=O)Nc1cccc(O)c1,-22,/,/,/,/,/
CS/C(Nc1cc(Cl)ccc1Cl)=C(/C#N)C(=O)c1ccco1,-48*,4%,-4%,-32%,-1%,5%
Clc1ccccc1/C=N/NC1=Nc2cccc3cccc1c23,0,5.6µM*,?,-25%,?,10%
O=C(N/N=C\C=C\c1ccc([N+](=O)[O-])o1)c1cccs1,-30*,?,10µM*,-13%,0%,-1%
Cc1ccc2nc(-c3cccc(SC4CCCCC4)c3)c(NCc3ccccc3)n2c1,-1,?,-1%,-37%,25µM*,10%
CC1CC(C)(C)Nc2ccc(OC(=O)c3ccco3)cc21 (stereo not drawn),6,32µM*,22µM*,-7%[57.5 µM],-1%,3%
O=C(NC1CCCC1)c1cc2c(F)cccc2s1,-30*,/,/,/,/,/
COc1cc(OC)cc(C(=O)N2CCN(C3CCN(Cc4ccccc4)CC3)CC2)c1,-31*,1%,-2%,-9%[57.5 µM],-3%[38.3 µM],2%
O=[N+]([O-])c1ccc(NN=Cc2ccc(O)cc2)nc1,-13,1%,2%,-21%,5%,2%
COc1ccccc1Cc1c(-c2ccc(C#N)cc2)nc2c(Cl)cc(C(F)(F)F)cn12,2,/,/,i,10%,/
O=C(Nc1ccccc1-c1nc2ccccc2[nH]1)c1ccc(S(=O)(=O)N2CCCCC2)cc1,-6,-3%,2%,-7%[57.5 µM],-3%[38.3 µM],-1%
Cc1sc2nc(NCC(C)O)n3nc(-c4ccco4)nc3c2c1C (stereo not drawn),9,/,/,/,/,/
CCN(CC)c1ccc2cc(-c3nc4ccccc4n3C)c(=O)oc2c1,-1,11µM*,?,i,?,0%
O=C(NC1CCCCCC1)c1csc2ccccc12,-2,/,/,/,/,/
